# Screening results deposited in PubChem by National Center for Advancing Translational Sciences (NCATS).
# Pf growth 96h: inhibits malaria parasite growth, 96 h | P. falciparum luciferase reporter growth, 96 h | Potency, µM (series often up to 28.7 µM), inactives show at the highest dose activity change, negative = inhibition, hits mostly inhibitors | actives 6.9% (n = 320,000) | AID 504834; also: potency is read from the fitted curve at half-maximal effect; % is scaled to controls: 0 for no effect and ±100 for the full control effect
#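 Infected RBCs, 2% Hct / 0.05% parasitemia final; luciferase-reporter P. falciparum; cpd 96 h, 37 C, 5% CO2; luciferase detection reagent; luminescence.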
# NS1 function inh: inhibitors of influenza NS1 protein function; Potency, µM (doses to about 46.1 µM), for inactives: at the highest dose activity, positive = more growth; actives 0.4% (n = 270,000); calls by dose curve; also: potency is read from the fitted curve at half-maximal effect; actives are rising curves; nearly all actives have a fitted effect of over 50% in size
#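 S. cerevisiae expressing influenza A NS1, grown in glucose, washed, then diluted 1:100 into pH 6.0 -URA galactose medium with 23 nl compound. Growth recovery read as OD600; NS1-free strain serves as control.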
# Shiga toxin inh: blocks Shiga toxin action in Vero cells; Vero cells, Shiga toxin protein synthesis inhibition reporter; inhibition, % at 38.7 µM; actives 9.2% (n = 290,000); in the data active = inhibition mostly above about 28%, no sharp cut-off; inactive = mostly below about 43%; also: 0% is about no effect
# Pf growth 48h: P. falciparum growth inhibition at 48 hours (one generation); P. falciparum luciferase growth in erythrocytes, 48 h; Potency, µM (titrated, usually from 28.7 µM), for the others: at the highest dose activity change, negative = inhibition, hits mostly inhibitors; actives 5.9% (n = 310,000); also: potency is read from the fitted curve at half-maximal effect; % is scaled to controls: 0 for no effect and ±100 for the full control effect
#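 Growth was read as firefly luciferase luminescence after a 48 h, 37 C, 5% CO2 exposure of compounds to reporter-bearing P. falciparum cultures (0.1% parasitemia, 2% hematocrit final) in Albumax-supplemented RPMI 1640.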
# CHX counter: counter-screen hit for Shiga toxin inhibitors, cycloheximide; actives 12% (n = 300,000); cell reporter, cycloheximide protein synthesis inhibition counterscreen; max response, %; in the data active = max response mostly above about 13%, no sharp cut-off; inactive = mostly below about 14%; also: read at 38.3 µM for the half of the compounds with a filed dose; 0% is about no effect
# Numbers without * were called inactive; ? = inconclusive; nt = no result shown; + = active, no number. Only some compounds are listed: those with a hit (about 21% of all), similar ones and a draw of the others. Unless noted, calls follow the shape of the dose curve; as a rule, active = well fitted inhibition curve with a large enough effect; inconclusive = small, poorly fitted or top-dose-only effect, or another doubt; inactive = no such curve, though single readings can be large or run the other way.
SMILES,Pf growth 96h,NS1 function inh,Shiga toxin inh,Pf growth 48h,CHX counter
COc1ccc(C2CC(c3ccc(Br)cc3)=NN2C(=O)CSC2=NCCS2)cc1 (stereo unspecified),4.7µM*,?,-3,?,-3
COc1ccccc1Nc1nc(C)nc2c1oc1ccccc12,?,-7%,11,-13%,-4
COc1ccccc1NS(=O)(=O)c1cc(C(=O)N2CCCCCCC2)ccc1C,?,nt,nt,-22%,nt
CC1(C)Cc2c(C#N)c(N3CCOCC3)nc(-c3ccccc3)c2CO1,?,-9%,-3,10µM*,-3
Cc1cc(N)c(NC2=CC(=O)CC(C)(C)C2)cc1C,10µM*,?,91*,-4%,62*
S=C(c1cn(CCOc2ccccc2)c2ccccc12)N1CCCC1,?,-12%,20,12µM*,5
CC[C@@]12C(=O)N(c3cccc(Br)c3)C(=O)N1[C@H](c1cccc(C)c1)[C@@H]1C(=O)N(Cc3ccccc3)C(=O)[C@@H]12,5.2µM*,nt,nt,4.1µM*,nt
CC(=O)Nc1cccc(Oc2nc(-c3ccccn3)nc3ccccc23)c1,?,-2%,36,?,15*
Cc1ccc(SC(C)C(=O)Nc2ccccc2-c2ccccc2)cc1 (stereo unspecified),13µM*,-12%,-15,-18%,-2
CC(=O)NS(=O)(=O)c1ccc(NC(=O)CSc2ccc(C)cc2)cc1,42%,3%,23,27%,-8
CC(=O)N1CSCC1C(=O)NNS(=O)(=O)c1cccc(C(F)(F)F)c1 (stereo unspecified),51%,3%,20,3%,-2
O=C(CCl)Nc1ccccc1Sc1ccccc1,9.3µM*,-8%,-8,nt,-2
COc1ccc(C(CC(=O)N2CCCC(C)C2)c2c(OC)cc(OC)c3c(-c4ccccc4)cc(=O)oc23)cc1 (stereo unspecified),12µM*,5%,-5,9.3µM*,-2
COc1ccc2cc(C(=O)C3CCCN(Cc4cnc(C)s4)C3)ccc2c1 (stereo unspecified),?,-5%,-5,?,5
CCOc1ccc(-c2nnc(-c3cccs3)o2)cc1,?,-57%,130*,89%,45*
Oc1ccc(Br)cc1C1C=C(c2ccc3c(c2)OCO3)NC(c2cccc(F)c2)N1 (stereo unspecified),nt,nt,50,nt,34*
CCN1CCN(C(=O)/C=C/c2c(F)cccc2Cl)CC1,7%,-5%,15*,12%,10
Fc1ccc(NC(=S)N2CCSC2c2cccs2)cc1 (stereo unspecified),?,nt,-5,?,-4
COC(=O)N/N=C/c1ccccc1,20%,1%,30,23%,17*
O=C(NC1CCCCCC1)c1ccc([N+](=O)[O-])s1,9.3µM*,nt,nt,?,nt
Cc1ccc(NC(=O)CN2C(=O)NC(C)(c3ccccc3)C2=O)c(C)c1 (stereo unspecified),-7%,3%,2,-6%,-8
O=C(CCNS(=O)(=O)c1cccc(C(F)(F)F)c1)NC1CC1,-15%,nt,nt,-19%,nt
Cc1ccccc1C(=O)c1c[nH]c(C(=O)NCc2ccco2)c1,-6%,11%,-10,11%,-3
CCOc1ccccc1OCC(=O)Nc1cc(S(=O)(=O)N2CCCCC2)ccc1OC,2%,nt,nt,?,nt
Cc1ccc(-c2noc(CCCC(=O)NCC3CCCO3)n2)cc1 (stereo unspecified),-4%,-10%,24,43%,8
SMILES,Pf growth 96h,NS1 function inh,Shiga toxin inh,Pf growth 48h,CHX counter
COc1ccc(C2NCc3ccccc3-n3cccc32)cc1 (stereo unspecified),-3%,-1%,-18,nt,-5
Cc1c(C)c2c(c(C)c1OC(=O)CCC(=O)O)CC[C@@](C)(CCC[C@H](C)CCC[C@H](C)CCCC(C)C)O2,12µM*,nt,nt,?,nt
COc1cccc(-c2ccc(SCc3ccccn3)nn2)c1,97%,nt,77*,111%,42*
CCOc1ccc(Cc2nnc(SCC(=O)Nc3ccc(C(C)=O)cc3)[nH]c2=O)cc1,2%,nt,nt,?,nt
Cn1c(SCC(=O)O)nc2sc3c(c2c1=O)CCC3,?,0%,-8,-2%,-2
COc1ccc(C(=O)N[C@H](C(=O)NCc2ccco2)C(C)C)cc1,1%,nt,-12,110%,5
COc1cccc(N(CC(=O)NCc2ccco2)C(=O)CCC(=O)Nc2nccs2)c1,?,3%,-4,?,-9
COC(=O)c1scc(C)c1NC(=O)c1ccc(Cl)cc1,42%,-7%,2,-6%,-4
OCCSc1nc(N2CCOCC2)nc(N2CCOCC2)n1,38%,nt,-16,10%,3
O=C(CSc1nnc(CNc2ccc(Cl)cc2)o1)Nc1nc2c(s1)CCCC2,?,-15%,-18,28%,-1
CN1C[C@H](CO)C=C2c3cccc4[nH]cc(c34)C[C@H]21,?,12%,10,?,0
CCC(C)NC(=O)c1ccc(NS(=O)(=O)c2ccc3[nH]c(=O)[nH]c3c2)cc1 (stereo unspecified),?,-2%,13*,23%,28
CC1=CC2=NC(=O)/C(=C\c3ccc(-c4ccc(Cl)cc4)o3)C(=N)N2O1,?,13%,0,47%,18*
Cc1ccccc1-n1c(SCC(=O)c2c(N)n(C)c(=O)n(C)c2=O)nc2sc3c(c2c1=O)CCCC3,0.93µM*,20%,-1,3.7µM*,-3
COc1ccc(/C=C2\C(=O)N(c3c(Cl)cc(Cl)cc3Cl)N=C2NC(=O)c2cccc([N+](=O)[O-])c2)cc1,14%,?,-15,1%,-1
Cn1c2ccccc2c(=O)c2c(=O)n(-c3ccccc3)c(C3CCCCC3)nc21,9.3µM*,29%,14,9.3µM*,-4
CC[N+](CC)(CC)CCCOC(=O)C(O)(c1ccccc1)C1CCCCC1 (stereo unspecified),nt,1%,-23,2.9µM*,-5
CN(C)C/C=C(/c1ccc(Br)cc1)c1cccnc1,15µM*,-13%,nt,12µM*,nt
CCOC(=O)Cc1csc(NC(=O)c2ccc(Br)s2)n1,nt,-74%,62*,36%,32*
CC(C)CCNC(=O)c1ccc(Cl)c(N)c1,55%,0%,57*,36%,37*
CC(C)(C)OC(=O)N/N=C\c1ccc([N+](=O)[O-])s1,7%,nt,81*,?,58*
